Screening data: PubChem, National Center for Advancing Translational Sciences (NCATS)
Tb PYK inh – blocks Trypanosoma brucei pyruvate kinase. 410,000 compounds, 0.12% hits. TbPYK enzyme, Kinase-Glo Plus ATP luminescence, 45 min. Q57TT1. Potency, µM (titrated, usually from 76.8 µM), for the others: top-dose activity, negative = inhibition, actives largely listed as inhibitors. AID 624173; further: potency means the concentration at half of the fitted maximal effect; on the % scale 0 is the no-effect control and ±100 the full control effect; nearly all actives have a fitted effect of over 50% in size
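Activity of T. brucei pyruvate kinase was followed by Kinase-Glo Plus luminescence after the enzyme reacted 45 min at room temperature with 130 uM ADP (final) and substrate. Test compounds were added before ADP at multiple concentrations.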
RE007 growth inh – less growth of the S. pombe RE007 Vpr strain. S. pombe RE007 Vpr strain, BacTiter-Glo ATP luminescence, 24 h. Potency, µM (highest dose often 92.2 µM), without a hit: top-dose activity change, negative = less growth, usual class: inhibitors. 360,000 compounds, 0.21% hits; active means well fitted falling curve with a large enough effect; inconclusive means small, poorly fitted or top-dose-only effect; inactive means no such curve, though single readings can be large or run the other way; further: potency means the concentration at half of the fitted maximal effect; on the % scale 0 is the no-effect control and ±100 the full control effect; nearly all actives have a fitted effect of over 50% in size
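Fission yeast RE007 carrying one integrated HIV-1 vpr copy, seeded at OD 0.01 in PMG+AL medium with 23 nL pinned compound. Grown 24 h at 30 degrees; viability read by BacTiter-Glo luminescence after 5 min.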
Cycloheximide cs – affects cycloheximide protein synthesis inhibition readout, counter-screen | cell reporter, cycloheximide protein synthesis inhibition counterscreen | max response, % | 300,000 compounds, 12% hits | AID 2314; in the data active means max response mostly above about 13%, no sharp cut-off; inactive means mostly below about 14%; further: read at 38.3 µM for the half of the compounds with a filed dose; 0% is about no effect
Shiga toxin inh – Shiga toxin inhibition. AID 2315. inhibition, % at 38.7 µM. 290,000 compounds, 9.2% hits. Vero cells, Shiga toxin protein synthesis inhibition reporter; in the data active means inhibition mostly above about 28%, no sharp cut-off; inactive means mostly below about 43%; further: 0% is about no effect
LmPK inh – inhibitors of Leishmania mexicana pyruvate kinase. Q27686. purified LmPK, Kinase-Glo ATP luminescence, 1 h. Potency, µM (titrated, usually from 57.5 µM), for inactives: at the highest dose activity change, negative = inhibition, hits mostly inhibitors. 290,000 compounds, 0.37% hits; further: potency means the concentration at half of the fitted maximal effect; on the % scale 0 is the no-effect control and ±100 the full control effect
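Purified LmPK (0.1 nM) with 0.5 mM PEP and 0.1 mM ADP in imidazole buffer pH 7.2 with MgCl2/KCl, 1 h at room temperature. ATP formed was read by luciferase luminescence and normalized to no-enzyme and uninhibited controls.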
FBPA Giardia inh – inhibitors of Giardia lamblia fructose-1,6-bisphosphate aldolase; A8B2U2; purified Giardia FBPA; Potency, µM (titrated, usually from 59.6 µM), for inactives: top-dose activity, negative = inhibition, most hits filed as inhibitors; 290,000 compounds, 0.71% hits; AID 2451; further: potency means the concentration at half of the fitted maximal effect; on the % scale 0 is the no-effect control and ±100 the full control effect; nearly all actives have a fitted effect of over 55% in size
Target sequence (A8B2U2 whole entry, looked up): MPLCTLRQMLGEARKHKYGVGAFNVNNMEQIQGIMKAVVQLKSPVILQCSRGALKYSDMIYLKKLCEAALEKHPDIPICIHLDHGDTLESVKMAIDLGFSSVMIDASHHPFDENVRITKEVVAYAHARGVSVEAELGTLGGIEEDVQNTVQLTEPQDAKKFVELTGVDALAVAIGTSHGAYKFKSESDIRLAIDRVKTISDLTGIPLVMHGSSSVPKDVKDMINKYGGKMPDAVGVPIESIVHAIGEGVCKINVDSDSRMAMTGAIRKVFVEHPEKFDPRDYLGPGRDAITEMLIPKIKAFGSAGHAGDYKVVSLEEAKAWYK
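Giardia FBPA (40 nM reagent) was preincubated 10 min at RT with compound (up to 57.5 uM final), then substrate plus GAPDH/TPI/NAD/arsenate coupling system with diaphorase/resazurin was added; resorufin fluorescence (525/598 nm) was read after 20 min.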
* hit, by the source's call; i = inactive; ? = inconclusive; / = no result given; [ ] = dose if it differs, or a comment. This is one part of a sample in which hits are shown more often than they occur. Unless noted, the call rests on the fitted dose curve; in most records, active means well fitted curve in the direction sought with a large enough effect; inconclusive means small, poorly fitted or top-dose-only effect, or another doubt; inactive means no such curve, though single readings can be large; an effect the other way counts as inactive or inconclusive.

SMILES	Tb PYK inh	RE007 growth inh	Cycloheximide cs	Shiga toxin inh	LmPK inh	FBPA Giardia inh
O=C(Nc1nncs1)c1cc2c(s1)CCC2	-11.2%	-13.5%	20.9*	30.0*	-22.6%	2.1%
O=C(CCc1ccccc1)Nc1ccccc1	-15.4%	-7.4%	-1.8	26.6	0.6%	-0.3%
CC(=O)N1c2ccc(S(=O)(=O)NCC3CCC(C(=O)Nc4cccc(F)c4)CC3)cc2CC1C (configuration not stated)	5.7%	/	/	/	/	/
c1ccc2oc(-c3[nH]ncc3CN3CCSCC3)cc2c1	3.7%	-4.9%	-0.5	-9.0	3.4%	-0.4%
CN1C(=O)C(O)(c2nnc(-c3ccccc3)o2)c2ccccc21 (configuration not stated)	0.5%	16.2%	18.5*	46.3	-0.6%	0.3%
O=C(NCc1ccco1)C(c1cccs1)N(Cc1ccccc1)C(=O)Cn1nnc2ccccc21 (configuration not stated)	-5.0%	0.6%	30.0*	48.9*	-2.5%	9.6%
COc1cc2c(cc1OC)CN(C(=O)/C=C/c1cccs1)CC2	0.5%	-0.4%	2.5	33.5	-1.8%	1.6%
CCOC(=O)c1c(NC(=O)C2CCCO2)sc2c1CCC2 (configuration not stated)	-0.5%	-26.8%	-2.7	31.4	4.2%	3.5%
CCSC1(SCC)N=C(N)C2(C#N)C(c3ccc(F)cc3)C12C#N (configuration not stated)	-6.8%	4.47µM*	-3.7	-21.7	-3.7%	-4.8%
COC(=O)c1ccc(NC(=O)C2CCN(S(=O)(=O)c3ccc4c(c3)CCCN4C(C)=O)CC2)cc1	-3.3%	/	/	/	/	/
CC(Oc1ccc(F)cc1)C(=O)Nc1ccc2ccccc2c1 (configuration not stated)	-0.3%	8.4%	11.0	10.3	2.3%	-1.0%
Cc1ccc(CSc2ccc(-c3ccco3)nn2)cc1	-25.9%	-8.9%	12.0	21.2	-24.9%	-1.8%
COc1ccc(CNC(=O)c2cc3c(-c4ccccc4F)nn(C)c3s2)cc1	-6.0%	/	/	/	/	/
COc1cc(/C=N/Nc2nn3cnnc3c3ccccc23)ccc1O	-18.1%	-14.6%	1.7	-1.5	7.94µM*	?
C/C(CC(=O)NCc1ccccc1)=N\NC(=O)c1cnccn1	21.5%	22.2%	12.2*	40.3*	0.2%	-0.4%
c1ccc2c(c1)Nc1cc3ccccc3cc1S2	-2.5%	-9.7%	26.0*	46.7*	3.5%	?
COc1cccc(Oc2ccc(C(F)(F)F)cc2N)c1	-4.5%	1.4%	28.9*	86.9*	6.8%	-6.7%
O=C(COc1ccc2ccccc2c1Br)N1CCOCC1	-14.8%	?	24.7	39.2*	1.4%	-14.9%
CS(=O)(=O)n1nc(OC(=O)c2cc(Br)ccc2Cl)cc1N	-11.7%	2.3%	-2.9	5.4	0.4%	8.6%
O=C(O)c1cc2c(s1)-c1ccccc1OC2	0.0%	0.8%	8.1	17.7	-0.2%	28.6%
Cc1cccc(-c2nc3c(C#N)c[nH]n3c2NC2CCCCC2)c1	-10.0%	/	/	/	/	/
Cc1ccc(CNCCc2ccccc2F)cc1	31.4%	-4.7%	13.6*	39.8	-1.0%	0.3%
Cc1ccc(N2C(=O)CSC23C(=O)N(CC(=O)Nc2ccc(C)cc2C)c2ccccc23)cc1 (configuration not stated)	2.4%	/	/	/	/	/
c1ccc(-c2cn3c(n2)SCC3)cc1	3.5%	10.7%	29.1*	50.0*	3.6%	2.7%
COCCCn1c(=O)c2sccc2n(Cc2cc(C(=O)OC)ccc2OC)c1=O	0.5%	3.8%	-1.3	-11.5	-8.7%	-1.8%
SMILES	Tb PYK inh	RE007 growth inh	Cycloheximide cs	Shiga toxin inh	LmPK inh	FBPA Giardia inh
O=c1oc2ccc(Cl)cc2cc1-c1ccccc1	7.0%	7.1%	4.1	-2.1	-4.6%	4.6%
CC1(C)N=C(N)N=C(N)N1c1ccc(Cl)cc1	0.5%	/	/	/	/	/
COc1ccccc1C(=O)C1CCCN(C(=O)CN2CCCCC2=O)C1 (configuration not stated)	-0.8%	-2.7%	18.6*	28.8	-3.3%	1.5%
Cc1ccc(-c2nc3ccccc3s2)cc1NC(=O)c1ccc2c(c1)OCO2	-6.0%	8.5%	6.2	24.4	3.2%	0.0%
C/C(CC(=O)Nc1ccccc1C(F)(F)F)=N\NC(=O)c1cnccn1	-0.9%	-1.7%	/	/	/	/
O=C(N/N=C/c1ccccc1)c1n[nH]c2c1CCCC2	1.9%	14.5%	27.1*	75.7*	-9.3%	1.3%
CC(C(=O)Nc1ccc(Cl)cc1Cl)N1C(=O)NC2(CCCCCCC2)C1=O (configuration not stated)	0.8%	-7.4%	/	/	/	/
CCCc1ccc(-c2cc(C(=O)NCCc3ccc(S(N)(=O)=O)cc3)c3ccccc3n2)cc1	-4.7%	6.3%	54.3*	94.7*	-1.4%	-5.5%
O=C1CS/C(=C/C(=O)c2cccc(Cl)c2)N1	-1.5%	-10.3%	27.2*	56.0	-9.1%	5.3%
CSc1nnc2c(n1)c(C)nn2-c1ccc(C)cc1	-12.9%	-8.2%	19.6*	23.0	1.0%	0.3%
Cc1cc2oc(=O)cc(-c3ccccc3)c2c(C)c1-c1ccc(CO)cc1	0.0%	4.6%	5.4	i	/	20.9%[89.2 µM]
O=C(/C=C/c1cccs1)N1CCN(c2ccc(O)cc2)CC1	-9.6%	137.3%	11.3	30.9	15.8µM*	-24.1%
Nc1nnc(COc2ccc(Br)cc2Br)s1	-5.3%	-7.3%	21.1*	91.7*	-1.5%	4.9%
O=C(CSC1=NNC(c2ccccn2)S1)Nc1ccccc1 (configuration not stated)	-10.2%	11.4%	21.8*	36.3	-6.9%	?
Cc1ccc(/C=N/n2c(-c3ccco3)n[nH]c2=S)cc1	?	-13.7%	-1.8	-6.6	-2.2%	3.9%
Cc1nn(CCOc2ccccc2)c(=O)n1-c1ccccc1	0.3%	18.7%	29.1*	37.5*	-0.9%	3.4%
CCOC(=O)c1ccccc1NC(=O)c1cc2ccccc2o1	3.9%	15.2%	6.0	64.8	9.1%	-0.5%
COc1cc(CO)ccc1OCC(=O)Nc1ccc(Br)cc1	9.1%	-1.5%	20.6*	96.4*	-2.2%	1.1%
c1ccc(Nc2nc(-c3cccs3)cs2)nc1	3.7%	?	32.8*	88.1*	?	-11.6%
COc1ccc(Cc2nnc(SC(C)C(=O)Nc3ccc(F)cc3Cl)o2)cc1 (configuration not stated)	-3.2%	0.7%	/	/	/	/
O=C(NCc1ccc(Cl)cc1)c1ccc(CNS(=O)(=O)c2ccc(F)cc2)cc1	0.9%	/	/	/	/	/
